TDP1 cell noCPT – qHTS for Inhibitors of human tyrosyl-DNA phosphodiesterase 1 (TDP1): qHTS in cells in absence of CPT; actives 15% (n = 420,000); DT40 Tdp1-/- hTDP1 cells, no CPT, ATP luminescence, 48 h; Potency, µM (top dose mostly 46.2 µM), most hits filed as inhibitors; further: nearly all actives have a fitted effect of over 55% in size
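No-CPT arm: Tdp1-/-;hTDP1 DT40 cells (400/well) plus compounds, incubated ≥48 hr at 37 °C. Readout CellTiter-Glo luminescence.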
IL-1B inflam inh – inflammasome signaling inhibition, IL-1 beta readout. activity change, % at 57.5 µM. THP-1 LPS/ATP IL-1B secretion, AlphaLISA, 16 h; stronger effect = lower value. actives 4.7% (n = 360,000). AID 743279; in the data active means activity change below about -50%; inconclusive means mostly about -30% to -49%
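Secreted IL-1B measured by AlphaLISA bead assay after 16 h compound exposure of THP-1 cells; compounds (final up to 57.5 uM) added 1 h before LPS (250 ng/mL) and ATP (1.25 mM) stimulation; lower signal means less secretion.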
SW480 rerep – inducers of DNA re-replication in SW480 colon cancer cells; SW480 DNA re-replication, Hoechst DNA content imaging, 48 h; Potency, µM (highest dose often 46.1 µM), hits mostly activators; actives 1.8% (n = 340,000); AID 624297; further: nearly all actives have a fitted effect of over 55% in size
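250 cells/well; 23 nL cpd via pin tool; 48 hr, 37 C, 5% CO2; Hoechst 40 min; imager read of total nuclear intensity, ex 405/em 500-530 nm.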
DT40 TDP1 CPT – growth inhibition of DT40 Tdp1-/-;hTDP1 cells with camptothecin (screen for TDP1 inhibitors) | chicken DT40 Tdp1-/-;hTDP1 cells + 20 nM CPT, ATP luminescence, 48 h | Potency, µM (titrated, usually from 46.2 µM), usual class: inhibitors | actives 12% (n = 420,000) | AID 686979; further: nearly all actives have a fitted effect of over 55% in size
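Cell growth measured by CellTiter-Glo luminescence after a minimum 48 h, 37 C compound exposure with 20 nM CPT in Tdp1-knockout DT40 cells stably expressing hTDP1, seeded 400/well; qHTS titration format.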
BCR signal inh – inhibitors of chronic active B-cell receptor signaling; ABC-DLBCL IkBa-CBG/CBR reporter, luminescence ratio, 4 h; actives 0.05% (n = 340,000); Potency, µM (series often up to 46.1 µM), actives largely listed as inhibitors; active means well fitted inhibition curve with a large enough effect in the signal ratio, with a control signal flat, not every such curve was filed as active; inconclusive means small, poorly fitted or top-dose-only effect, or effect the other way, or a change in a side signal; the % refers to the signal ratio
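TMD8 ABC-DLBCL cells carrying doxycycline-inducible green luciferase fused to IkappaBalpha plus unfused red luciferase were exposed to compounds (up to 46 uM) for 4 hrs at 37C. Activity came from the overlap-corrected green/red luminescence ratio.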
MCF10A rerep – inducers of DNA re-replication in MCF 10A breast cells; MCF 10A DNA re-replication, Hoechst nuclear intensity, 48 h; Potency, µM (titrated, usually from 46.1 µM), most hits filed as activators; actives 2.9% (n = 350,000); AID 624296; further: nearly all actives have a fitted effect of over 50% in size
Large screens that a line does not name were inactive. An excerpt weighted towards active compounds, which were near 19% of everything screened. Unless noted, the call rests on the fitted dose curve; in most records, active means well fitted curve in the direction sought with a large enough effect; inconclusive means small, poorly fitted or top-dose-only effect, or another doubt; inactive means no such curve, though single readings can be large; an effect the other way counts as inactive or inconclusive.

CCOC(=O)C1CCCN(c2nc3ccccc3nc2C(C#N)C(=O)OCC)C1 (configuration not stated)	TDP1 cell noCPT 23.1µM, DT40 TDP1 CPT inconclusive, MCF10A rerep inconclusive
CCOc1ccc(-c2nn3c(-c4cc(-c5ccccc5)n[nH]4)nnc3s2)cc1	TDP1 cell noCPT 14.1µM, DT40 TDP1 CPT 15.8µM (no result: IL-1B inflam inh, SW480 rerep, BCR signal inh, MCF10A rerep)
Nc1c(C(=O)Nc2ccc(Br)cc2)sc2nc(N3CCOCC3)c3c(c12)CCCC3	TDP1 cell noCPT inconclusive, DT40 TDP1 CPT 21µM (no result: SW480 rerep, BCR signal inh, MCF10A rerep)
COc1cccc(C(=O)NNC(=O)c2cccc3ccccc23)c1	none (no result: BCR signal inh)
CC(=O)Nc1ccc(-c2csc(Nc3ccc(S(N)(=O)=O)cc3)n2)cc1	none
N#Cc1c(F)cccc1NCc1cccnc1	none
O=c1c2cc(NC(=S)NC3CCCCC3)ccc2nc2n1CCCCC2	TDP1 cell noCPT inconclusive, IL-1B inflam inh inconclusive, DT40 TDP1 CPT 18.4µM
CCN(CC)C(=O)c1sc2c(c1C)c(=O)n(-c1ccccc1)c(=O)n2CC(=O)N(CC)c1cccc(C)c1	DT40 TDP1 CPT inconclusive (no result: IL-1B inflam inh, SW480 rerep, MCF10A rerep)
COc1cc(/C=C(\C#N)c2nc3ccc(C)cc3[nH]2)ccc1OC(C)C	DT40 TDP1 CPT inconclusive (no result: IL-1B inflam inh, SW480 rerep, BCR signal inh, MCF10A rerep)
CC(C)Oc1ccc(CCC(=O)NNC(=S)Nc2ccccc2)cc1	TDP1 cell noCPT 18µM
Cc1ccc(C(=O)N[C@@H](C)CN2C3=NC[C@H](C(C)C)N3C[C@H]2Cc2ccc(O)cc2)cc1Br	TDP1 cell noCPT 5.8µM, IL-1B inflam inh inconclusive, DT40 TDP1 CPT 4.6µM
CS(=O)(=O)c1ccc2nc(N)sc2c1	none
O=C(C1CCN(S(=O)(=O)c2cccc3nonc23)CC1)N1CCCCC1	none
CCOc1cc(C(=O)NCc2ccc3c(c2)CCN3C(=O)CC)cc(OCC)c1OCC	none (no result: IL-1B inflam inh, SW480 rerep, BCR signal inh, MCF10A rerep)
COc1cc(NC(=O)Nc2nc(C(N)CCc3ccccc3)cs2)cc(OC)c1OC (configuration not stated)	TDP1 cell noCPT 7.3µM, IL-1B inflam inh inconclusive, DT40 TDP1 CPT inconclusive (no result: SW480 rerep, BCR signal inh, MCF10A rerep)
CC(=O)Nc1ccccc1-c1nc(CNC(=O)c2cccc(-n3cccn3)c2)c(C)o1	none (no result: IL-1B inflam inh, SW480 rerep, BCR signal inh, MCF10A rerep)
CN(CC(=O)N1CCN(Cc2ccccc2)CC1)S(=O)(=O)c1cccc2nsnc12	TDP1 cell noCPT inconclusive
CC(NC(=O)C(=O)Nc1c2c(nn1-c1ccccc1)CSC2)c1ccccc1 (configuration not stated)	TDP1 cell noCPT 21µM, DT40 TDP1 CPT 15µM (no result: IL-1B inflam inh, SW480 rerep, MCF10A rerep)
CC(C)CCNC(=O)Cn1nc(N2CCN(c3ccccc3)CC2)ccc1=O	none (no result: IL-1B inflam inh, SW480 rerep, BCR signal inh, MCF10A rerep)
COc1ccccc1NS(=O)(=O)c1cc(C(=O)N2CC(C)CC(C)C2)ccc1C (configuration not stated)	TDP1 cell noCPT 21µM, DT40 TDP1 CPT inconclusive
Cc1ccc(-c2csc(NC(=O)c3c(C)noc3C)n2)cc1	TDP1 cell noCPT 9.2µM, SW480 rerep 1.6µM, DT40 TDP1 CPT inconclusive, MCF10A rerep inconclusive
Cn1cc(S(=O)(=O)N2CCCCC2)cc1C(=O)Nc1ccc(OC(F)(F)F)cc1	none (no result: IL-1B inflam inh, SW480 rerep, BCR signal inh, MCF10A rerep)
CCCCC(=O)Nc1nn(CC(C)C)c2nc3ccccc3cc12	TDP1 cell noCPT inconclusive, SW480 rerep inconclusive, DT40 TDP1 CPT inconclusive, MCF10A rerep inconclusive
CCC1=[N+](CC(=O)c2ccc(C)cc2)CCn2c(C)ccc21	TDP1 cell noCPT 2.1µM, DT40 TDP1 CPT 2.9µM, MCF10A rerep inconclusive
CCN(C(=O)c1ccc(Cl)c([N+](=O)[O-])c1)c1ccccc1	TDP1 cell noCPT 14.6µM, DT40 TDP1 CPT inconclusive, BCR signal inh inconclusive
CCOC(=O)c1c(C)n(C)c2ccc(OCC(O)Cn3nc(C)cc3C)cc12 (configuration not stated)	TDP1 cell noCPT inconclusive, DT40 TDP1 CPT inconclusive, BCR signal inh inconclusive
COc1ccccc1-c1cc(C(F)(F)F)nc(N2CCCC2)n1	TDP1 cell noCPT inconclusive, MCF10A rerep 25.9µM
Cc1ccc(N/C(N)=N/c2nc(CSc3ccccn3)cc(=O)[nH]2)c(C)c1	TDP1 cell noCPT 18.4µM, DT40 TDP1 CPT inconclusive
CCOC(=O)c1[nH]c2cc3c(cc2c1NC(=O)CN1CCc2ccccc2C1)OCO3	TDP1 cell noCPT 12µM, DT40 TDP1 CPT 16µM
Nc1ccn(CC(=O)NCCNc2ccc([N+](=O)[O-])cn2)c(=O)n1	DT40 TDP1 CPT inconclusive
CCn1c(/C=C/c2ccccc2)nc2ccccc21	TDP1 cell noCPT 26µM, SW480 rerep inconclusive, DT40 TDP1 CPT inconclusive, MCF10A rerep inconclusive
CN(C)C(CNC(C(=O)Nc1ccc([N+](=O)[O-])cc1Br)c1ccccc1)c1ccccc1 (configuration not stated)	TDP1 cell noCPT inconclusive, IL-1B inflam inh -73, DT40 TDP1 CPT inconclusive, BCR signal inh inconclusive
COc1cccc(CNC(=O)CSc2cc(C)[nH]c(=O)n2)c1	none (no result: IL-1B inflam inh, SW480 rerep, MCF10A rerep)
CCOc1ccc(/C=C/c2nc(C#N)c(NCCCN(C)C)o2)cc1	TDP1 cell noCPT inconclusive, IL-1B inflam inh -76, SW480 rerep 18µM, DT40 TDP1 CPT 21µM, MCF10A rerep 6.5µM
COc1cccc(OCCn2cc(C(=O)c3ccco3)c3ccccc32)c1	TDP1 cell noCPT 16µM, DT40 TDP1 CPT 16µM, BCR signal inh inconclusive
Cc1ccc(S(=O)(=O)n2cc(CO)c3ccccc32)cc1	TDP1 cell noCPT inconclusive, DT40 TDP1 CPT inconclusive (no result: BCR signal inh)
O=S1(=O)N[C@H](Cc2ccccc2)COc2cccc(N3CCC[C@@H]3CO)c21	TDP1 cell noCPT inconclusive (no result: SW480 rerep, BCR signal inh, MCF10A rerep)
Cc1ncc(CO)c2c1Oc1nc(-c3ccccc3)nc(SCC(=O)Nc3cccc(O)c3)c1C2	TDP1 cell noCPT 26µM, SW480 rerep inconclusive, DT40 TDP1 CPT inconclusive, MCF10A rerep 16µM
O=C(c1cccc(C(=O)N2CCN(c3ccccc3)CC2)c1)N1CCN(c2ccccc2)CC1	TDP1 cell noCPT 15µM, DT40 TDP1 CPT inconclusive
NC(=O)[C@@H]1CCCN1C(=O)c1cc(NC(=O)c2ccccc2)cc2ncn(C3CCCC3)c12	none (no result: IL-1B inflam inh, SW480 rerep, BCR signal inh, MCF10A rerep)
O=C(c1cc(-c2ccc(Br)cc2)nc2ccccc12)N1CCC1	TDP1 cell noCPT inconclusive, IL-1B inflam inh inconclusive, DT40 TDP1 CPT inconclusive, BCR signal inh inconclusive
